Measurements reported in PubChem BioAssay (EPA / NIEHS).
Activity calls are given as the source filed them. The calls were made as follows: active = hit-call score of the fitted dose curve at least 0.9, where 1 is the maximum; inactive = score below 0.9.

Columns and labels:
[1] = BSK_KF3CT_SRB: Viability Assessment in the BioMAP Diversity Plus: KF3CT Assay (AID 2283069); conditions: primary human keratinocytes with fibroblasts;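 also: total protein by sulforhodamine B staining as a cytotoxicity measure; read 24 h after compound addition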
Procedure, shortened: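 SRB read-out at 560 nm (0.1% stain, TCA-fixed cells) gauges overt cytotoxicity in a human skin keratinocyte–fibroblast co-culture 24 h post-dosing. Signal change was fitted bidirectionally relative to DMSO control.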

[2] = read-out: Interleukin-1 alpha (IL1a), IL1A (gene 3552); assay: BSK_KF3CT_IL1a: BioMAP Diversity Plus: KF3CT Assay for Interleukin-1 alpha (IL1a) Biomarker Activity (AID 2283070); conditions: primary human keratinocytes with fibroblasts; actives raise or lower the signal
Procedure, shortened: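 Primary skin co-culture (keratinocytes, foreskin fibroblasts), 24 h exposure; ELISA for IL-1a; bidirectional curve fit vs DMSO.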

[3] = read-out: TIMP metallopeptidase inhibitor 2 (TIMP2), TIMP2 (gene 7077); assay: BSK_KF3CT_TIMP2: BioMAP Diversity Plus: KF3CT Assay for TIMP metallopeptidase inhibitor 2 (TIMP2) Biomarker Activity (AID 2283071); conditions: primary human keratinocytes with fibroblasts; actives raise or lower the signal
Procedure, shortened: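 Chemicals were dosed onto human skin primary co-cultures of keratinocytes and foreskin fibroblasts, and TIMP-2 was measured by ELISA after 24 hours. Activity in either direction was fitted relative to DMSO.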

[4] = read-out: Transforming growth factor beta 1 (TGFb1), TGFB1 (gene 7040); assay: BSK_KF3CT_TGFb1: BioMAP Diversity Plus: KF3CT Assay for Transforming growth factor beta 1 (TGFb1) Biomarker Activity (AID 2283072); conditions: primary human keratinocytes with fibroblasts; actives raise or lower the signal
Procedure, shortened: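 KF3CT co-culture (keratinocytes + fibroblasts), 24 h exposure → TGF-b1 ELISA → bidirectional fit, DMSO = baseline. Parallel SRB total-protein staining (0.1% SRB, 10% TCA fixation, 560 nm) for cytotoxicity.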

[5] = read-out: C-C motif chemokine 2 (Homo sapiens) (UniProt P13500); assay: BSK_KF3CT_MCP1: BioMAP Diversity Plus: KF3CT Assay for Monocyte Chemoattractant Protein 1 (MCP1/CCL2) Biomarker Activity (AID 2283073); conditions: primary human keratinocytes with fibroblasts; actives raise or lower the signal
Procedure, shortened: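 Human keratinocyte plus foreskin fibroblast primary co-culture exposed to chemical for 24 h. MCP-1 levels measured by ELISA. Bidirectional curve fitting relative to DMSO negative control as baseline.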

[6] = read-out: Matrix Metallopeptidase 9 (MMP9), MMP9 (gene 4318); assay: BSK_KF3CT_MMP9: BioMAP Diversity Plus: KF3CT Assay for Matrix Metallopeptidase 9 (MMP9) Biomarker Activity (AID 2283074); conditions: primary human keratinocytes with fibroblasts; actives raise or lower the signal
Procedure, shortened: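 ELISA read-out of MMP-9 at 24 h post-dosing in a co-culture of human skin keratinocytes and foreskin fibroblasts. Gain or loss of signal was fitted in both directions against DMSO.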

[7] = read-out: urokinase plasminogen activator (uPA), PLAU (gene 5328); assay: BSK_KF3CT_uPA: BioMAP Diversity Plus: KF3CT Assay for urokinase plasminogen activator (uPA) Biomarker Activity (AID 2283075); conditions: primary human keratinocytes with fibroblasts; actives raise or lower the signal
Procedure, shortened: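 Skin co-culture (keratinocytes + foreskin fibroblasts), human primary; 24 h post-dose; uPA by ELISA; gain/loss fit vs DMSO baseline.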

CD40, CD40 (gene 958) [8] = assay: BSK_LPS_CD40: BioMAP Diversity Plus: LPS Assay for CD40 Biomarker Activity (AID 2283076); conditions: primary human HUVEC with PBMC; actives raise or lower the signal
Procedure, shortened: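 Primary human umbilical vein endothelial cells co-cultured with peripheral blood mononuclear cells, LPS-stimulated, were dosed with chemical and read 24 h later. CD40 levels were measured by ELISA and fitted bidirectionally against DMSO as negative control and baseline.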

[9] = read-out: E-selectin (Homo sapiens) (UniProt P16581); assay: BSK_LPS_Eselectin: BioMAP Diversity Plus: LPS Assay for Eselectin Biomarker Activity (AID 2283077); conditions: primary human HUVEC with PBMC; actives raise or lower the signal
Procedure, shortened: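 Human umbilical vein endothelial cells co-cultured with peripheral blood mononuclear cells under LPS stimulation; E-selectin measured by ELISA 24 h after chemical dosing. Activity fitted bidirectionally against DMSO as negative control and baseline.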

[10] = read-out: Interleukin-8 (IL8), CXCL8 (gene 3576); assay: BSK_LPS_IL8: BioMAP Diversity Plus: LPS Assay for Interleukin-8 (IL8) Biomarker Activity (AID 2283078); conditions: primary human HUVEC with PBMC; actives raise or lower the signal
Procedure, shortened: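 Human umbilical vein endothelial cells co-cultured with PBMC were stimulated with LPS; IL-8 levels were measured by ELISA 24 h after chemical dosing. Activity was fitted bidirectionally against DMSO as negative control and baseline.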

[11] = BSK_LPS_SRB: Viability Assessment in the BioMAP Diversity Plus: LPS Assay (AID 2283079); conditions: primary human HUVEC with PBMC;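 also: total protein by sulforhodamine B absorbance as a cytotoxicity measure; measured one day after compound addition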
Procedure, shortened: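 Human umbilical vein endothelial cells co-cultured with PBMC (LPS system) were dosed for 24 h. Total protein was stained with 0.1% sulforhodamine B after 10% TCA fixation, read at 560 nm, and fitted bidirectionally against DMSO baseline.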

[12] = read-out: Interleukin-1 alpha (IL1a), IL1A (gene 3552); assay: BSK_LPS_IL1a: BioMAP Diversity Plus: LPS Assay for Interleukin-1 alpha (IL1a) Biomarker Activity (AID 2283080); conditions: primary human HUVEC with PBMC; actives raise or lower the signal
Procedure, shortened: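 Human umbilical vein endothelial cells co-cultured with peripheral blood mononuclear cells were LPS-stimulated and exposed to test chemicals for 24 h. IL-1 alpha was quantified by ELISA, with bidirectional curve fitting against DMSO as the negative control and baseline.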

[13] = read-out: Monocyte Chemoattractant Protein-1 (MCP1), CCL2 (gene 6347); assay: BSK_LPS_MCP1: BioMAP Diversity Plus: LPS Assay for Monocyte Chemoattractant Protein-1 (MCP1) Biomarker Activity (AID 2283081); conditions: primary human HUVEC with PBMC; actives raise or lower the signal;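 as to AC50: secreted MCP-1 protein quantified by ELISA in culture supernatant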
Procedure, shortened: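 HUVEC plus PBMC co-culture (human primary cells, LPS system) exposed to test chemical for 24 h; MCP-1 measured by ELISA. Bidirectional curve fitting against DMSO baseline; parallel SRB total-protein staining flags overt cytotoxicity.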

[14] = BSK_LPS_PGE2: BioMAP Diversity Plus: LPS Assay for Prostaglandin E2 (PGE2) Biomarker Activity (AID 2283082); conditions: primary human HUVEC with PBMC; actives raise or lower the signal
Procedure, shortened: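 Compounds were added to the LPS co-culture of endothelium and PBMC, and PGE2 was measured by ELISA after 24 h. Responses in either direction were fitted with DMSO as baseline.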

[15] = read-out: Macrophage colony-stimulating factor (MCSF), CSF1 (gene 1435); assay: BSK_LPS_MCSF: BioMAP Diversity Plus: LPS Assay for Macrophage colony-stimulating factor (MCSF) Biomarker Activity (AID 2283083); conditions: primary human HUVEC with PBMC; actives raise or lower the signal
Procedure, shortened: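 Human umbilical vein endothelial cells co-cultured with peripheral blood mononuclear cells were exposed to compound for 24 h. M-CSF levels were measured by ELISA, and bidirectional curve fitting used DMSO as the negative control and baseline.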

[16] = read-out: Tissue Factor, F3 (gene 2152); assay: BSK_LPS_TissueFactor: BioMAP Diversity Plus: LPS Assay for Tissue Factor Biomarker Activity (AID 2283084); conditions: primary human HUVEC with PBMC; actives raise or lower the signal
Procedure, shortened: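 Human umbilical vein endothelial cells co-cultured with peripheral blood mononuclear cells were dosed and stimulated with LPS. Cell-surface CD142 was quantified by ELISA at 24 h. Activity was fitted bidirectionally against DMSO baseline.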

[17] = read-out: Tumor necrosis factor (Homo sapiens) (UniProt P01375); assay: BSK_LPS_TNFa: BioMAP Diversity Plus: LPS Assay for Tumour Necrosis Factor alpha (TNFa) Biomarker Activity (AID 2283085); conditions: primary human HUVEC with PBMC; actives raise or lower the signal;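 as to AC50: TNFa protein level quantified by ELISA in the co-culture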
Procedure, shortened: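 Cells (umbilical vein endothelium plus peripheral blood mononuclear cells) were dosed with chemical, incubated 24 h, then TNFa was quantified by ELISA; values derive from bidirectional fitting with DMSO as baseline.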

[18] = read-out: Vascular cell adhesion molecule 1 (VCAM1), VCAM1 (gene 7412); assay: BSK_LPS_VCAM1: BioMAP Diversity Plus: LPS Assay for Vascular cell adhesion molecule 1 (VCAM1) Biomarker Activity (AID 2283086); conditions: primary human HUVEC with PBMC; actives raise or lower the signal
Procedure, shortened: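 Cells are dosed in an LPS-stimulated endothelial/mononuclear co-culture and, after 24 h, VCAM-1 is quantified by ELISA. Activity in either direction is fitted relative to the DMSO negative control.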

CD38, CD38 (gene 952) = assay: BSK_SAg_CD38: BioMAP Diversity Plus: SAg Assay for CD38 Biomarker Activity (AID 2283087); conditions: primary human HUVEC with PBMC; actives raise or lower the signal
Procedure, shortened: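 CD38 quantified by ELISA (fluorescence) in a superantigen-activated endothelial cell–PBMC co-culture at 24 h post-dose. Activity fitted in both directions relative to DMSO; parallel SRB and Alamar Blue cytotoxicity read-outs.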

CD40, CD40 (gene 958) [19] = assay: BSK_SAg_CD40: BioMAP Diversity Plus: SAg Assay for CD40 Biomarker Activity (AID 2283088); conditions: primary human HUVEC with PBMC; actives raise or lower the signal
Procedure, shortened: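 Human umbilical vein endothelial cells co-cultured with PBMC; CD40 levels measured by ELISA with fluorescence read-out 24 h after chemical dosing. Gain or loss of signal fitted bidirectionally against DMSO baseline.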

Measured: AC50

Chain of E-selectin (Homo sapiens) (P16581 whole entry, looked up): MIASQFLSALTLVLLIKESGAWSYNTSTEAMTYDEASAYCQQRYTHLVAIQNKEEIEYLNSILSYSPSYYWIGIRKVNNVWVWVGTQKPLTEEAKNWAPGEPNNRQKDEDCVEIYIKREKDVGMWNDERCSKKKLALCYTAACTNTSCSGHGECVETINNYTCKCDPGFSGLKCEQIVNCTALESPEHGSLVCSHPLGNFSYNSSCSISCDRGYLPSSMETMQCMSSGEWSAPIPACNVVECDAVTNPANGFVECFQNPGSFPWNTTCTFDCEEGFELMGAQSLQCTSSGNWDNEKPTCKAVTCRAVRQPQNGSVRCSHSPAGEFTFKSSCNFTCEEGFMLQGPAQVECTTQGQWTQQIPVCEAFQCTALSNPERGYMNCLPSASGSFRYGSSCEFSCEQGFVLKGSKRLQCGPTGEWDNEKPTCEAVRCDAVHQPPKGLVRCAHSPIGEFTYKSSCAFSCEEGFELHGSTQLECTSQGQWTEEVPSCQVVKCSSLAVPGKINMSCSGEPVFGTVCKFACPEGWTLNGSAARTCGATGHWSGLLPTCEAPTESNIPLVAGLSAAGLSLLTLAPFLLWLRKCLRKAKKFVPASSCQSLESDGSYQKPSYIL
Chain of Tumor necrosis factor (Homo sapiens) (P01375 whole entry, looked up): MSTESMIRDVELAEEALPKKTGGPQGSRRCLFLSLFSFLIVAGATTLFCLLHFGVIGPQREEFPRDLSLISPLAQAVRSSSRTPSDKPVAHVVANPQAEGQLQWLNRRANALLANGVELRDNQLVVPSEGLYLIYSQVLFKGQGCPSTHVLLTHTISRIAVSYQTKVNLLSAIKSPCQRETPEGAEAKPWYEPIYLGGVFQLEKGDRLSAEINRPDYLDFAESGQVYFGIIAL

Cn1sc(Cl)cc1=O
active: CD40, CD40 (gene 958) [8] 26 µM | [9] 35.4 µM | [12] 29.3 µM | [13] 35.2 µM | [15] 29.5 µM | [17] 31.2 µM | [18] 29.3 µM | CD38, CD38 (gene 952) 31.3 µM | CD40, CD40 (gene 958) [19] 26.4 µM
inactive: all other assays above

OCc1ccco1
not listed: [14] | CD40, CD40 (gene 958) [19]
inactive: all other assays above

CCSC(C)CC1CC(=O)C(C(CC)=NOC/C=C/Cl)=C(O)C1 (stereo unspecified)
active: [10] 0.0903 µM
not listed: [14] | CD40, CD40 (gene 958) [19]
inactive: all other assays above

O=S(=O)(c1ccc(Cl)cc1)c1ccc(Cl)cc1
inactive: all assays above
